Compounds with a hit are over-represented: about 4.3% of the library has one in this group of screens.
MLL AF4-AF9 inh – inhibitors of AF4 peptide binding to AF9, primary screen, biochemical, AlphaScreen, biotin-AF4 peptide, FLAG-AF9, single point. inhibition, % at 10 µM. AID 651704, 2012. 350,000 tested, 0.47% active;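 active = every replicate reaching a set inhibition limit, whatever the replicate mean, cut at about 25% in these data; inconclusive = mean inhibition reaches that limit but some replicates miss it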;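 also: 0% = plate neutral control median and 100% = total signal loss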
Target sequence (P42568 whole entry, looked up): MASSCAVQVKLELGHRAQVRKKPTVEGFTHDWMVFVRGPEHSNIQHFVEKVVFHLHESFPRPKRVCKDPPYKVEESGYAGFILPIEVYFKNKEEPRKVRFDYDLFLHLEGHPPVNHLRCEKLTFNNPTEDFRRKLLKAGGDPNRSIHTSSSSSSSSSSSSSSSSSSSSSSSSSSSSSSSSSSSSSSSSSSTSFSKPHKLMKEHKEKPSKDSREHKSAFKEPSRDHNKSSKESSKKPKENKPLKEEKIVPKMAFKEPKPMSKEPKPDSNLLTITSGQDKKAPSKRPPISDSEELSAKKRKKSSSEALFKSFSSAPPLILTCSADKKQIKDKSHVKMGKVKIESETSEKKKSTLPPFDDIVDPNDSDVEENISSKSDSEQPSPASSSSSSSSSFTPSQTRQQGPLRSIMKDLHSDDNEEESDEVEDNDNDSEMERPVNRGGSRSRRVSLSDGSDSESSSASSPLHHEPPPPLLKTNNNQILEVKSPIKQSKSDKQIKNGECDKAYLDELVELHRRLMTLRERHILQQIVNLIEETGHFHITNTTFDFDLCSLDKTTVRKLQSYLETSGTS
MITF act – activators of MITF-driven TRPM1 promoter reporter, primary screen, cell-based, SK-MEL-5, luciferase, single point; SK-MEL-5 TRPM1-promoter luciferase, 24 h; % of positive control, neutral wells = 0; 300,000 tested, 0.75% active; activation, % at 12.5 µM;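 active = mean activation of at least 80% with every replicate also reaching 80%; inconclusive = mean reaches 80% but some replicate falls short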;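 also: 0% = neutral control wells and 100% = parthenolide positive control wells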
SMARCA2 act – SMARCA2 (BRM) function activators, primary screen, cell-based, luminescence, high throughput; MG213 cells, MMTV-luciferase reporter, dexamethasone, overnight; activation, % at 9.1 µM; 370,000 tested, 1% active; AID 652017, 2013; in the data active = activation above about 7.8%;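 also: 0% = vehicle wells and 100% = reference activator wells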
FGF22 binding – binders of human FGF22 protein, primary screen, FGF22 synaptogenesis inhibitor project, biophysical, thermal shift, single point; Fibroblast growth factor 22 (Homo sapiens), Q9HCT0; recombinant FGF22 thermal shift, SYPRO orange fluorescence; percent of sucrose octasulfate shift, DMSO zero; activity (Tm shift, normalised), % at 9.99 µM; 340,000 tested, 1.5% active; AID 651658, 2012;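 active = mean Tm shift, scaled 0 neutral to 100 positive control, at about 1.3% or above, every replicate too, limit read from the data; inconclusive = no clear call, values can overlap the other calls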
esBAF inh – Bmi1 luciferase reporter increase in mESCs, primary screen, esBAF inhibitor project, mouse ES cells, Bmi1 luciferase knock-in, single point; 24 h; 100% = twice the neutral-well signal; reporter increase, % at 12.5 µM; 350,000 tested, 2% active; in the data active = activation above about 40%; inconclusive = no clear call, values can overlap the other calls;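 also: 0% = median of the plate's neutral control wells and 100% = double that signal; a rise in the Bmi1 reporter signal indicates esBAF inhibition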
Wnt bcat act – Wnt/beta-catenin pathway activators, primary screen, cell-based, plate reader, single point; activation, % at 9.35 µM; AID 743398, 2014; 300,000 tested, 1.2% active; Wnt/beta-catenin reporter cell assay, activator; in the data active = activation above about 30%, passing the limit was not always enough; inconclusive = no clear call, values can overlap the other calls;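 also: 0% = neutral control wells and 100% = positive control wells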
Numbers without * were called inactive; u = inconclusive; x = no result shown.

SMILES | MLL AF4-AF9 inh | MITF act | SMARCA2 act | FGF22 binding | esBAF inh | Wnt bcat act
COc1ccc(NC(=O)N(C)C[C@@H]2Oc3ccc(NS(C)(=O)=O)cc3CC(=O)N([C@H](C)CO)C[C@H]2C)cc1 | -3 | x | x | 0 | 2 | x
O=C(Nc1ccc(N2CCOCC2)cc1)c1ccc2ncsc2c1 | -2 | -3 | 0 | 0 | 27 | 8
CCOc1cnc(-c2ccc(Cl)cc2)o1 | x | 63 | 0 | x | x | x
O=C(O)c1ccc(N/N=C/C=C/c2ccccc2[N+](=O)[O-])cc1 | 7 | 112* | 0 | 0 | 79* | 10
Cc1noc(NS(=O)(=O)c2ccc(NC(=O)/C=C/c3ccccc3)cc2)c1C | -2 | 1 | -2 | 1.4* | -5 | 10
CCOC(=O)C1CN(S(=O)(=O)c2ccc(OC)cc2)c2cc(CC(=O)OC)ccc2O1 (stereo not drawn) | x | 4 | -3 | x | -1 | 0
CSCc1ccc(C(=O)NCCSc2ccc(Br)cc2)cc1 | -4 | 108* | 2 | 0 | 48* | u
CCOC(=O)NN1C(=O)c2ccccc2NC1c1ccc(OC)c(OC)c1 (stereo not drawn) | 1 | 14 | 4 | 43* | -2 | -2
CCc1cccc(C)c1NC(=O)COC(=O)Cn1c(C)csc1=O | 0 | 5 | 0 | 0 | x | -1
S=C1NCCOCCOCCOCCNC(=S)N2CCOCCOCCN1CCOCCOCC2 | -2 | 4 | -3 | 43* | -5 | -1
C[C@@H]1CN([C@H](C)CO)C(=O)c2cc(NC(=O)Nc3ccc4c(c3)OCO4)ccc2O[C@@H](C)CCCCO[C@H]1CN(C)S(=O)(=O)c1ccccc1 | 3 | x | x | -1 | 25 | x
O=C(NC(=S)Nc1ccc(Cl)cn1)c1cccs1 | x | 16 | 2 | x | 72* | 17
Cc1csc(NC(=O)c2cc(-c3ccncc3)nc3ccccc23)n1 | 6 | -13 | -3 | 44* | x | -1
CCC1(CC)N([O-])C(C)=C(c2ccccc2)[N+]1=O | x | -4 | 2 | x | -4 | x
Cc1nn(C)cc1C(=O)NNC(=S)Nc1ccccc1 | x | 38 | 1 | x | 5 | -1
Cc1ccc(C(=O)OCC(=O)NCCc2ccc(S(N)(=O)=O)cc2)o1 | -2 | 1 | 2 | 43* | 2 | -4
CO[C@@H](C(=O)N(C)C[C@@H]1OCc2ccccc2-c2ccccc2C(=O)N([C@@H](C)CO)C[C@@H]1C)c1ccccc1 | -3 | x | x | 0 | 3 | x
CC(=O)c1cccc(NC(=O)Nc2ccc3c(c2)CCC3)c1 | 0 | 97* | 1 | 0 | 66* | 19
Cc1ccc(Nc2ncccc2C(N)=O)cc1[N+](=O)[O-] | 2 | 91* | 7 | 0 | x | 70*
O=C(O)COc1ccc(NC(=O)c2cccs2)cc1 | 2 | -11 | -2 | 0 | x | 0
Cc1[nH]n(-c2ccccc2)c(=O)c1N=Nc1ccc2c(c1)OCO2 | -13 | 49 | -1 | 0 | 64* | 50*
CN(C)C(=O)[C@H]1[C@H](CO)[C@H]2Cn3c(cccc3=O)[C@H]2N1C(=O)C1CCCC1 | -5 | x | x | x | x | x
COc1ccccc1-c1cc(C(=O)NC(C)C)no1 | 5 | 39 | 7 | 0 | 52* | 16
Cc1ccc(-c2cc(C(=O)NC3=NCCS3)c3ccccc3n2)cc1C | x | 45 | 0 | x | x | 40*
O=C(CCCOc1ccccc1)Nc1ccccc1C(F)(F)F | x | 1 | -1 | x | 6 | x
SMILES | MLL AF4-AF9 inh | MITF act | SMARCA2 act | FGF22 binding | esBAF inh | Wnt bcat act
Fc1ccc(/C=N/NC2=Nc3cccc4cccc2c34)cc1 | x | 18 | 4 | x | x | 58*
CC(=O)c1cc2c(=O)c3cc(C)ccc3oc2nc1C | x | 56 | 3 | x | 60* | x
COc1ccc(OC)c(NC(=O)CN(C)S(=O)(=O)c2ccc3nc(C)sc3c2)c1 | x | 4 | -3 | x | -2 | -5
O=C(OCC(=O)N1CCCCC1)c1cccs1 | -1 | 83* | 0 | 0 | 48* | 5
COc1ccc(CNC[C@H]2O[C@@H](n3ccc(=O)[nH]c3=O)[C@H](O)[C@@H]2O)cc1OC | 0 | 11 | 1 | 42 | -4 | -2
CC1=CC2=NC(=O)/C(=C\c3cc(C)n(-c4ccccc4)c3C)C(=N)N2O1 | 2 | 7 | -3 | 0 | 14 | 1
C[C@@H]1CCCCO[C@H](CN(C)S(=O)(=O)c2ccc(F)cc2)[C@H](C)CN([C@@H](C)CO)C(=O)c2cc(NS(=O)(=O)c3ccc(F)cc3)ccc2O1 | x | x | x | 0 | 9 | x
O=C(NC(=S)Nc1ccccn1)c1ccc([N+](=O)[O-])cc1 | x | 78 | 4 | x | 77* | x
Cc1ccc(F)c([C@H]2C3C=CCC(c4ccccc4)C3C(=O)N2Cc2ccccc2)c1 (stereo partly drawn) | 50* | 8 | -3 | 0 | 2 | -8
Cc1cccc(-n2ncc3c(NCc4cccnc4)ncnc32)c1 | -2 | 67 | 2 | 0 | 88* | 21
O=C(OC1CCCCC1)c1ccc(NC(=O)C2CCCCC2)cc1 | x | 14 | 1 | x | x | x
N/C(=N\NC(=O)c1ccc(F)cc1)c1cc2ccccc2oc1=O | 0 | x | 2 | 43* | x | 7
O=[N+]([O-])c1ccc2nc(-c3cccnc3)[nH]c2c1 | 2 | 23 | 5 | 0 | 20 | 3
COCC(=O)N(C)C[C@H]1Oc2ncc(C#Cc3ccc(OC)cc3)cc2C(=O)N([C@H](C)CO)C[C@@H]1C | 0 | x | x | 0 | -1 | x
NS(=O)(=O)c1ccc(NCc2cnc3ccccc3n2)cc1 | 3 | x | 0 | 43* | 13 | 7
Cc1ccc2c(c1)CCCN2C(=O)Nc1ccc2c(c1)OCO2 | x | x | 4 | x | u | 29
CCSc1nsc(NC(=O)Nc2cccc(OC)c2)n1 | -1 | 56 | -3 | x | 17 | 15
CN1CCC(=O)N([C@H](CN=[N+]=[N-])Cc2ccccc2)CC1 | 43* | 6 | 0 | 0 | 4 | -1
O=S1(=O)N=C(N/N=C/c2ccc(Br)o2)c2ccccc21 | 1 | 3 | 0 | 43* | x | x
O=C1CN(c2nc3ccccc3n3cnnc23)CC(=O)N1CCc1ccccc1 | 25* | x | 0 | 0 | 0 | 0
COc1ccccc1CN(C)C(=O)c1ccc(COc2ccccc2)cc1 | 6 | 24 | -3 | 0 | 4 | 0
CNC[C@@H]1Oc2c(NC(=O)NC(C)C)cccc2C(=O)N([C@H](C)CO)C[C@@H]1C | -3 | x | x | 0 | -4 | x
C[C@H](CO)N1C[C@H](C)[C@H](CN(C)S(=O)(=O)c2ccc(C#N)cc2)OCc2ccccc2-c2c(n(C)c3ccccc23)C1=O | 5 | x | x | 0 | -3 | x
C[C@@H]1CN([C@H](C)CO)C(=O)c2cccc(NC(=O)CCCCCC(=O)Nc3ccccc3N)c2O[C@H]1CN(C)Cc1ccc(C(F)(F)F)cc1 | 2 | x | x | 0 | x | x

Compound activity deposited in PubChem by several laboratories.
